# PubChem BioAssay (NCATS)
# Where “and” joins values, the source holds several entries; their conditions need not be identical. Identical values can stand only once. Results filed as inconclusive are left out. Where a call stands in place of a potency, no number is given. The source holds several records for some structures; these can differ, active in one and inactive in another. Calls of active or inactive are those of the source. Unless noted, calls follow the shape of the dose curve; as a rule, active = well fitted curve in the direction sought with a large enough effect; inconclusive = small, poorly fitted or top-dose-only effect, or another doubt; inactive = no such curve, though single readings can be large; an effect the other way counts as inactive or inconclusive.
# Key:
# [1] = High-throughput drug toxicity screening in the BPDCN cell line Gen2.2 (AID 1224824; call rule not given here;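 also: cells exposed to compounds for 48 h before reading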); conditions: Gen2.2 BPDCN cells; at 45.8 µM (top of the series) unless noted
# Summary of the method: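 CellTiter-Glo luminescence after 48 h compound exposure of Gen2.2 cells; percent activity set with DMSO as 100% and bortezomib (9.2 uM final) as 0%. Cells seeded at 500 per well, RPMI + 10% FBS, 37 °C.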
# [2] = High-throughput drug toxicity screening in the BPDCN cell line Cal-1 (AID 1224825; call rule not given here); conditions: Cal-1 BPDCN cell viability, qHTS; at 45.8 µM (top of the series) unless noted
# Summary of the method: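 500 Cal-1 cells/well, RPMI + glutamine + 10% FBS (phenol red-free); cpd added by pin tool; 48 h, 37C, 5% CO2; CTG 15 min RT, lumi read. Normalised: DMSO 100%, bortezomib 9.2 uM 0%.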
# [3] = qHTS assay for measurement of the activity of small molecule inhibitors on Zika virus induced Caspase-3 activity in human iPSC derived neural progenitor cells (hNPCs) (AID 1224857); also: nearly all actives have a fitted effect of over 65% in size; also: potency is read from the fitted curve at half-maximal effect
# Summary of the method: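 Human iPSC-derived neural progenitor cells pretreated 1 hr with compounds, then infected with Zika virus (2 FFU/cell) for 6 hours at 37 C. Caspase-3/7 measured by Caspase-Glo luminescence; % inhibition calculated from induction scaled to uninfected (0%) and infected (100%) wells.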
# [4] = qHTS assay for measurement of the activity of small molecule inhibitors on Zika virus induced Caspase-3 activity in human astrocytoma cells (AID 1224859); also: potency is read from the fitted curve at half-maximal effect
# Summary of the method: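 SNB-19 astrocytoma cells, 250/well, pretreated 1 h with compounds, then Zika virus at 2 FFU/cell for 6 h at 37 C; Caspase-Glo 3/7 luminescence after 30 min; percent inhibition normalised to uninfected and infected controls.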
# [5] = qHTS Screen of the MIPE 4.0 Collection Against Ewings Sarcoma (RDES) (AID 1259252); also: nearly all actives have a fitted effect of over 35% in size; also: potency is read from the fitted curve at half-maximal effect
# Summary of the method: (§1)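 Cells plated in serum-containing RPMI (5% FBS) and treated with compound dilutions for 48 h. Readout luminescent viability; normalization relied on vehicle (no inhibition) and media-only columns (full inhibition).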
# [6] = qHTS Screen of the MIPE 4.0 Collection Against Ewings Sarcoma (TC71) (AID 1259253); also: nearly all actives have a fitted effect of over 40% in size; also: potency is read from the fitted curve at half-maximal effect
# Summary of the method: as §1
# [7] = qHTS Screen of the MIPE 4.0 Collection Against Ewings Sarcoma (EW8) (AID 1259255); also: nearly all actives have a fitted effect of over 35% in size; also: potency is read from the fitted curve at half-maximal effect
# Summary of the method: as §1
# [8] = qHTS Screen of the MIPE 4.0 Collection Against Ewings Sarcoma (TC32) (AID 1259256); also: nearly all actives have a fitted effect of over 45% in size; also: potency is read from the fitted curve at half-maximal effect
# Summary of the method: as §1
# [9] = qHTS profiling of the MIPE4 collection as inhibitors of Plasmodium falciparum (3D7) proliferation (AID 743344; call rule not given here); conditions: P. falciparum 3D7 in erythrocytes, SYBR Green DNA fluorescence, 72 h; at 28.5 µM (top of the series) unless noted
# Summary of the method: (§2)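 Erythrocytes infected with P. falciparum (0.3% parasitemia, 2.5% hematocrit) incubated with compounds 72 h at 37 C, 5% CO2. Lysis with saponin/Triton buffer containing SYBR Green I, overnight at room temperature in the dark; DNA fluorescence (485/535 nm) normalised to 0.29 uM artemisinin and DMSO.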
# [10] = qHTS profiling of the MIPE4 collection as inhibitors of Plasmodium falciparum (DD2) proliferation (AID 743345; call rule not given here); conditions: P. falciparum Dd2 in erythrocytes, SYBR Green DNA, 72 h; at 28.5 µM (top of the series) unless noted
# Summary of the method: as §2
# [11] = qHTS profiling of the MIPE4 collection as inhibitors of Plasmodium falciparum (DD2) proliferation (Rep 2) (AID 743346; call rule not given here); conditions: P. falciparum Dd2 in erythrocytes, SYBR Green DNA, 72 h; at 28.5 µM (top of the series) unless noted
# Summary of the method: as §2
# [12] = qHTS profiling of the MIPE4 collection as inhibitors of Plasmodium falciparum (HB3) proliferation (AID 743347; call rule not given here); conditions: P. falciparum HB3 in erythrocytes, SYBR Green DNA, 72 h; at 28.5 µM (top of the series) unless noted
# Summary of the method: as §2
# [13] = qHTS assay to identify small molecule inhibitors of chordoma cells - UCH-1 (AID 1259355); also: nearly all actives have a fitted effect of over 55% in size
# Summary of the method: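 Seed 800 cells per well; incubate overnight at 37 C, 5% CO2. Add test compounds (15 concentrations), then the auranofin–topoisomerase-agent combination. Incubate 48hr, add CellTiter-Glo, wait 30min, read luminescence.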
# [14] = qHTS assay to identify small molecule inhibitors of chordoma cells - UCH-2 (AID 1259356)
# [15] = qHTS profiling for inhibitors of Plasmodium falciparum (3D7) proliferation (AID 743322);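 also: infected erythrocytes exposed to compound for 72 h before lysis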; conditions: P. falciparum 3D7 proliferation; at 28.7 µM (top of the series)
# Summary of the method: as §2
# [16] = qHTS profiling for inhibitors of Plasmodium falciparum (DD2) proliferation (AID 743323; call rule not given here); conditions: lower = more inhibition; at 28.7 µM (top of the series)
# Summary of the method: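 Parasite DNA quantified by SYBR Green fluorescence (ex 485, em 535 nm) after saponin/Triton lysis and overnight dark incubation. Cultures: 0.3% parasitemia, 2.5% hematocrit, 72 h, 37 C; data scaled between DMSO and 0.29 uM artemisinin.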
# [17] = qHTS profiling for inhibitors of Plasmodium falciparum (HB3) proliferation (AID 743324); conditions: Plasmodium falciparum HB3 blood-stage proliferation; at 28.7 µM (top of the series)
# Summary of the method: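 P. falciparum HB3 grown in erythrocytes (0.3% parasitemia, 2.5% hematocrit final) with compound for 72 h at 37 C, 5% CO2. Parasite DNA detected by SYBR Green after saponin/triton lysis overnight; normalized to 0.29 uM artemisinin and DMSO.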
# [18] = Identifying Small Molecule Inhibitors of Pancreatic Cancer Stem Cells (SN12C, Adherent) (AID 1259358);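 also: cell survival measured after 48 h of compound exposure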; also: potency is read from the fitted curve at half-maximal effect
# Summary of the method: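 Pre-formed 14-day tumor spheroids or adherent cells dosed and incubated 48 h, 37C, 5% CO2. Viability assessed by CellTiter-Glo.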
SMILES,"cell viability, % of control (lower = more cytotoxic) [1]",viability (% of control) [2],Potency [3],Potency [4],Potency [5],Potency [6],Potency [7],Potency [8],"parasite growth, % of DMSO control [9] [%]","parasite growth remaining, % of DMSO control (lower = more inhibition) [10] [%]","parasite growth, % of control (lower = inhibition) [11]","growth, % of control [12] [%]",Potency [13],Potency [14],remaining parasite growth % (stronger effect = lower value) [15] [%],"activity, percent of control [16] [%]","remaining proliferation (% of control), lower = more inhibition [17] [%]",Potency [18]
CC1(C)[C@H](C(=O)O)N2C(=O)C[C@H]2S1(=O)=O,240%,103%,inactive,inactive,inactive,inactive,inactive,inactive,,,,,,,,,,
CCn1cc(C(=O)O)c(=O)c2cc(F)c(N3CCN(C)CC3)cc21,85.7%,97.9%,inactive,inactive,inactive,inactive,inactive,inactive,206,70.5,52.8%,370,inactive,inactive,,,,
Nc1nc(N)nc(-c2cc(Cl)ccc2Cl)n1,126%,98%,inactive,inactive,inactive,inactive,inactive,inactive,83.2,,128%,,inactive,inactive,,,,
CCOCC(O)COc1ccc(NC(=O)CC[S+](C)C)cc1 (stereo not drawn),120%,110%,inactive,inactive,inactive,inactive,inactive,inactive,,103,97.7%,,inactive,inactive,,,,
CN(CCOc1ccc(CC2SC(=O)NC2=O)cc1)c1ccccn1 (stereo not drawn),101%,107%,inactive,inactive,6.62 µM (active),10.5 µM (active),inactive,inactive,,,95.7%,60.7,inactive,inactive,,,,
CCC(=O)O[C@]1(C(=O)CCl)[C@@H](C)C[C@H]2[C@@H]3CCC4=CC(=O)C=C[C@]4(C)[C@@]3(F)[C@@H](O)C[C@@]21C,44.1%,47.1%,inactive,inactive,inactive,inactive,inactive,inactive,,55.4,8.54%,,,inactive,,,,
CCn1cc(C(=O)O)c(=O)c2cc(F)c(N3CCNCC3)nc21,194%,114%,inactive,inactive,inactive,inactive,inactive,inactive,,56.4,53.9%,56.4,inactive,inactive,,,,
Cn1nnc2c(C(N)=O)ncn2c1=O,79.7%,80.1%,inactive,inactive,inactive,inactive,inactive,inactive,97.2,86.5,120%,98.2,,inactive,,,,
Cc1cccc(Nc2ccncc2S(=O)(=O)NC(=O)NC(C)C)c1,90.1%,107%,inactive and 18.7 µM (active),inactive,inactive,inactive,inactive,inactive,93.3,,125%,95.2,inactive,inactive,,,,
CNS(=O)(=O)Cc1ccc2[nH]cc(CCN(C)C)c2c1,219%,117%,inactive,inactive,inactive,inactive,inactive,inactive,,70.9,75.7%,17.2,inactive,inactive,,,,
CCN(C)C(=O)Oc1cccc([C@H](C)N(C)C)c1,97.8%,73.8%,inactive,inactive,inactive,inactive,inactive,inactive,,17.2,,,inactive,inactive,,,,
CC(=O)Oc1ccccc1C(=O)Nc1ncc([N+](=O)[O-])s1,73% [at 92.2 µM],38.5% [at 92.2 µM],1.91 µM (active),1.71 µM (active) and inactive,21.5 µM (active),19.1 µM (active),21.5 µM (active),21.5 µM (active),,,7.18% [at 57.5 µM],,,inactive,,,,
COc1nc(N)nc2c1ncn2[C@@H]1O[C@H](CO)[C@@H](O)[C@@H]1O,82.2%,78%,inactive,inactive,20.9 µM (active),inactive,inactive,inactive,77.9,,37.8%,85.6,inactive,inactive,,,,
CC(C)C[C@H](NC(=O)[C@H](CCc1ccccc1)NC(=O)CN1CCOCC1)C(=O)N[C@@H](Cc1ccccc1)C(=O)N[C@@H](CC(C)C)C(=O)[C@@]1(C)CO1,5.77%,3.67%,inactive,inactive,0.0187 µM (active),0.0372 µM (active),0.0132 µM (active),0.0148 µM (active),,7.08,9.09%,6.02,,,-0.503,-1.29,0.46,37.2 nM (active)
COc1cc(NCc2ccc3nc(N)nc(N)c3c2C)cc(OC)c1OC,8.74%,3.95%,inactive,inactive,3.32 µM (active),0.833 µM (active),1.32 µM (active),0.833 µM (active),15.9,7.41,10.9%,19.6,,inactive,,,,
CN(Cc1cc(Br)cc(Br)c1N)C1CCCCC1,226%,107%,inactive,inactive,inactive,inactive,inactive,inactive,44.4,113,25.7%,,,inactive,,,,
Cc1c(-c2ccc(O)cc2)n(Cc2ccc(OCCN3CCCCCC3)cc2)c2ccc(O)cc12,158%,121%,inactive,inactive,inactive,inactive,inactive,inactive,,,,,,,,,,inactive
CCN[C@H]1C[C@H](C)S(=O)(=O)c2sc(S(N)(=O)=O)cc21,71.7%,102%,inactive,inactive,inactive,inactive,inactive,inactive,,,117%,,inactive,inactive,,,,
COc1ccc(C(=O)CC(=O)c2ccc(C(C)(C)C)cc2)cc1,5.71%,5.54%,inactive,inactive,1.05 µM (active),1.66 µM (active),2.09 µM (active),1.66 µM (active),9.04,88.2,6.24%,2.68,,inactive,,,,
